PubChem BioAssay AID1259421 (Broad Institute, 2018)
Several values for one entry are separate records, joined by “and”; a condition that tells them apart may be missing. Identical values can stand only once. The whole screen tested about 6,400 compounds, of which about 610 (9.5%) were called active. Cut-off read from the data, not from the text of the source: active = activity change below about -70%; inconclusive = no clear call, values can overlap the other calls; inactive = above that. Only a selection was taken, and actives are over-represented in it overall. More than one record can exist for a structure, and the calls need not agree. *1 amine or outer side, *2 acyl side, *3 side chain or, on linkers, in order; H or OH if unused. Where a SMILES comes first, the peptide text is derived from it. Bridges are numbered along the chain shown (N, C = ends). [ ]: non-standard residue; d: D form. The star is where a group is joined. ξ: configuration not given here. pTerphenylCO(4''-OnC5H11) = CCCCCOc1ccc(-c2ccc(-c3ccc(C(=O)*)cc3)cc2)cc1; ξOrn(4,5-diOH) = O=C(C(CC(O)C(O)N[*:3])N[*:1])[*:2]; ξhTyr(βξ-OH,γξ-OH) = NC(C(=O)O)C(O)C(O)c1ccc(O)cc1; ξPro(3ξ-OH,4ξ-Me) = CC1CNC(C(=O)O)C1O; Heptanoyl(6-Me) = CC(C)CCCCC(=O)*; Hyp = O=C(O)[CH]1C[CH](O)CN1; ξDab = NCCC(N)C(=O)O; ξT = CC(O)C(N)C(=O)O

experiment: T. gondii ME49Luc in HeLa cells, luciferase assay, 72 h, no IFN-y (AID 1259421); conditions: stronger effect = lower value, concentration not given here

| SMILES | activity change, negative = inhibition |
| --- | --- |
| N[C@@H]1[C@@H](O)[C@H](O)[C@@H](CO)O[C@H]1O | 1.35% (inactive) |
| CCCCCCCCN1C(=O)C(C(C)=O)=C(C)C1(C)O (centres undefined) | 12.4% (inactive) |
| COc1ccc(-c2cc(=O)c3c(O)cc(O[C@@H]4O[C@@H](CO[C@@H]5O[C@H](C)[C@@H](O)[C@H](O)[C@H]5O)[C@H](O)[C@@H](O)[C@H]4O)cc3o2)cc1O | 6.66% (inactive) |
| COc1ncc(-c2ccc3nccc(-c4ccnnc4)c3c2)cc1NS(=O)(=O)c1ccc(F)cc1F | -79.5% (active) |
| CCC1(c2cnc[nH]2)Cc2ccccc2C1 | 52.1% (inactive) |
| O=c1[nH]nc(Sc2ncc([N+](=O)[O-])s2)n1-c1ccc2c(c1)OCCO2 | 34.4% (inactive) |
| CC(=O)OC1CCC2C3CCc4cc(O)ccc4C3CCC12C (centres undefined) | 1.9% (inactive) |
| CNC(=O)[C@H](Cc1ccccc1)NC(=O)[C@H](CC(C)C)[C@H](CSc1cccs1)C(=O)NO | -1.31% (inactive) and 10.6% (inactive) |
| CC(C)(C)NCC(O)COc1nsnc1N1CCOCC1 (centres undefined) | -0.1% (inactive) |
| COC(F)(F)C(Cl)Cl | 19.6% (inactive) |
| C[C@@H]1CC2C3CCC4=CC(=O)C=C[C@]4(C)[C@@]3(F)[C@@H](O)C[C@]2(C)[C@H]1C(=O)CO (some centres undefined) | -13.5% (inactive) and -8.09% (inactive) |
| COC(=O)C1=C(C)NC(C)=C(C(=O)OCCCN2CCC(c3ccccc3)(c3ccccc3)CC2)[C@H]1c1cccc([N+](=O)[O-])c1 | -68.2% (inactive) and -79.8% (active) |
| Clc1ccccc1C(c1ccccc1)(c1ccccc1)n1ccnc1 | -38.2% (inactive) and -91% (active) |
| C=C1/C(=C\C=C2/CCC[C@]3(C)[C@@H]([C@H](C)CC[C@@H](O)C(C)C)CC[C@@H]23)C[C@@H](O)C[C@@H]1O | 3.62% (inactive) |
| C[C@H](NC(=O)C(C)(C)Oc1ccc(C(F)(F)F)cn1)[C@@H](Cc1ccc(Cl)cc1)c1cccc(C#N)c1 | -17.6% (inactive) |
| O=c1[nH]c2ccccc2c(=O)n1CCCN1CCN(c2ccccc2)CC1 | 11.8% (inactive) |
| Cc1ccc2c(=O)c3ccccc3n(CCCN)c2c1C | -91.1% (active) and -77% (active) |
| N[C@H](Cc1cnc[nH]1)C(=O)O | 2.37% (inactive) |
| Nc1nonc1C(=Nc1ccc(F)c(Cl)c1)NO | 17% (inactive) |
| CC(=O)[C@@]12OC(C)(c3ccccc3)O[C@@H]1C[C@H]1[C@@H]3CCC4=CC(=O)CC[C@]4(C)[C@H]3CC[C@@]12C (some centres undefined) | -52.9% (inactive) |
| O=C(CN1C(=O)c2ccccc2S1(=O)=O)Nc1ccc(O)cc1 | 6.78% (inactive) |
| Cc1nc(NC(=O)N2CCC[C@H]2C(N)=O)sc1-c1ccnc(C(C)(C)C(F)(F)F)c1 | -3.31% (inactive) |
| O=C(C[C@H]1NCCC[C@@H]1O)Cn1cnc2cc(Br)c(Cl)cc2c1=O | -86% (active) |

| SMILES | activity change, negative = inhibition |
| --- | --- |
| COc1c(N2C[C@@H]3CCCN[C@@H]3C2)c(F)cc2c(=O)c(C(=O)O)cn(C3CC3)c12 | -7.38% (inactive) |
| C/C(=N\NC(=O)[C@@H]1C(=O)NC[C@H]1c1ccccc1)c1cccc(Br)c1 | 1.33% (inactive) |
| CCCCCOc1ccc(-c2ccc(-c3ccc(C(=O)NC4CC(O)C(O)NC(=O)C5C(O)C(C)CN5C(=O)C(C(C)O)NC(=O)C(C(O)C(O)c5ccc(O)cc5)NC(=O)C5CC(O)CN5C(=O)C(C(C)O)NC4=O)cc3)cc2)cc1 (stereo not drawn) ({pTerphenylCO(4''-OnC5H11)}-[ξOrn(4,5-diOH)]T[Hyp][ξhTyr(βξ-OH,γξ-OH)]T[ξPro(3ξ-OH,4ξ-Me)]; lactam 1-C; configuration not given here) | -6.09% (inactive) |
| CC(=O)OCC(=O)[C@@]1(O)CCC2C3C[C@H](C)C4=CC(=O)C=CC4(C)C3[C@@H](O)CC21C (some centres undefined) | -6.72% (inactive) |
| Cc1nn(-c2ccccc2)c(C)c1/C=N/N1CCN(Cc2ccccc2)CC1 | 7.74% (inactive) and 0.523% (inactive) |
| COc1cc2nccc(Oc3ccc(NC(=O)Nc4ccc(F)cc4F)c(F)c3)c2cc1OC | -38.1% (inactive) |
| OCc1ccc(O[C@@H]2O[C@@H](CO)[C@@H](O)[C@H](O)[C@H]2O)cc1 | -0.0846% (inactive) |
| Cc1ccccc1N=C(N)Nc1ccccc1C | 5.45% (inactive) and 4.9% (inactive) |
| CCCCCCCCCCCC[C@H](C(=O)O)[C@@H](C)C(=O)O | 2.19% (inactive) |
| COc1ccc(Cc2nccc3cc(OC)c(OC)cc23)cc1OC | -2.52% (inactive) and -6.18% (inactive) |
| COCc1c(C(C)C)nc(C(C)C)c(/C=C/[C@@H](O)C[C@@H](O)CC(=O)O)c1-c1ccc(F)cc1 | -88.4% (active) |
| Cc1nccc2[nH]c(=O)ccc12 | 4.39% (inactive) |
| CC1(C)C(=O)[C@@H]2C[C@@]3(O)C4=CC(=O)O[C@@H](c5ccoc5)[C@]4(C)CCC3[C@@](C)(C2=O)[C@H]1CC(=O)O (some centres undefined) | 0.589% (inactive) |
| CCCn1c(=O)c2[nH]cnc2n(-c2ccc(Cl)cc2)c1=O | 15.7% (inactive) and 11% (inactive) |
| CC(=O)NC[C@H]1CN(c2ccc(N3CCN(C(=O)CO)CC3)c(F)c2)C(=O)O1 | 6.07% (inactive) |
| CCOc1cc(/C=C(/C#N)C(N)=O)cc(CSc2ccccc2)c1O | 32.6% (inactive) |
| COc1ccc2c(c1)OC1(O)COc3cc(OC)c(OC)cc3C1=C2 (centres undefined) | 10.6% (inactive) |
| CO/N=C(\C(=O)N[C@@H]1C(=O)N2C(C(=O)O)=C(CSC(=O)c3ccco3)CS[C@H]12)c1csc(N)n1 | 17.6% (inactive) and -30.2% (inactive) |
| Cc1cc(C)cc(C(=O)N(C)[C@H](Cc2ccc(-c3ccccc3)cc2)C(=O)N[C@@H](Cc2c[nH]c3ccccc23)C(=O)O)c1 | 13% (inactive) |
| C[C@@]12CCc3occc3[C@H]1CC[C@@]13C[C@@H](CC[C@H]12)[C@@](O)(CO)C3 | 14.1% (inactive) |
| CCCCCCCCCCCCCCCC(=O)OC(C)C | 3.86% (inactive) |
| CCN(CC)CC1CCN(c2ncc3ncnc(Nc4ccc(F)c(Cl)c4)c3n2)CC1 | -13.4% (inactive) and 3.34% (inactive) |
| N#Cc1ccncn1 | 17.2% (inactive) |

| SMILES | activity change, negative = inhibition |
| --- | --- |
| CC(C)c1nc(CN(C)C(=O)N[C@@H](CCN2CCOCC2)C(=O)N[C@H](CC[C@H](Cc2ccccc2)NC(=O)OCc2cncs2)Cc2ccccc2)cs1 | -16.7% (inactive) |
| CCCOc1ccc(Br)cc1-c1cc(-c2ccc(Cl)cc2)[nH]c1-c1ccncc1 | -7.79% (inactive) |
| CC(C)CCCCC(=O)NC(CCN)C(=O)NC(C(=O)NC(CCN)C(=O)NC1CCNC(=O)C(C(C)O)NC(=O)C(CCN)NC(=O)C(CCN)NC(=O)[C@H](CC(C)C)NC(=O)[C@@H](CC(C)C)NC(=O)C(CCN)NC1=O)C(C)O (stereo partly drawn) ({Heptanoyl(6-Me)}-[ξDab][ξT][ξDab][ξDab][ξDab][dL]L[ξDab][ξDab][ξT]; lactam 4-C) | 5.64% (inactive) |
| c1ccc(-c2n[nH]c3c2oc2ccccc23)cc1 | 129% (inactive) and 2.12% (inactive) |
| COC(=O)Nc1nc2ccc(Sc3ccccc3)cc2[nH]1 | -42.3% (inactive) and -3.74% (inactive) and -73.8% (active) |
| Brc1cccc(Nc2ncnc3cc4nc[nH]c4cc23)c1 | 3.71% (inactive) |
| O=C1CCC(c2ccccc2)(C2CCN(Cc3ccc(I)cc3)CC2)C(=O)N1 (centres undefined) | 11.1% (inactive) |
| CCN(CC)CCn1c(=O)c(Cc2ccc(OC)cc2)nc2ccccc21 | -5.78% (inactive) |
| COc1ccc(-c2nc(N3CCOCC3)c3sc(CN(C)c4ncc(C(=O)NO)cn4)cc3n2)cn1 | -89.4% (active) |
| O=C(O)C(=O)O.O=C(O)C(=O)O.O=C(O)C(=O)O.[Bi].[Bi] | 12.7% (inactive) |
| O=C(O)c1cc(=O)c2cccc(O)c2[nH]1 | -75.2% (active) |
| CC(=O)O[C@@]12CO[C@@H]1C[C@H](O)[C@@]1(C)C(=O)[C@H](O)C3=C(C)[C@@H](OC(=O)[C@H](O)[C@@H](NC(=O)OC(C)(C)C)c4ccccc4)C[C@@](O)([C@@H](OC(=O)c4ccccc4)[C@H]21)C3(C)C | -73.3% (active) and -80.3% (active) |
| CCOc1nc2cccc(C(=O)O)c2n1Cc1ccc(-c2ccccc2-c2nn[nH]n2)cc1 | -59.6% (inactive) |
| CCCn1c(=O)c2[nH]c(C34CC5CC(CC3C5)C4)nc2n(CCC)c1=O | -9.56% (inactive) |
| COc1cc2ncnc(Nc3ccc(F)c(Cl)c3)c2cc1NC(=O)/C=C/CN1CCCCC1 | -80.3% (active) |
| Cc1nc(N)sc1-c1ccnc(Nc2ccc(N3CCOCC3)cc2)n1 | -80.3% (active) |
| Clc1ccc(C(Cn2ccnc2)OCc2ccsc2Cl)c(Cl)c1 (centres undefined) | -28.7% (inactive) and -2.79% (inactive) |
| Clc1ccc(CSC(Cn2ccnc2)c2ccc(Cl)cc2Cl)cc1 (centres undefined) | -80.3% (active) and -86.4% (active) |
| COc1cc([C@@H]2c3cc4c(cc3[C@@H](O[C@@H]3O[C@@H]5CO[C@@H](C)O[C@H]5[C@H](O)[C@H]3O)[C@H]3COC(=O)[C@H]23)OCO4)cc(OC)c1O | -10.1% (inactive) and -3.38% (inactive) and 9.65% (inactive) |
| CCOC(=O)C1=C(C)NC(C)=C(C(=O)OC)C1c1cccc([N+](=O)[O-])c1 (centres undefined) | 3.95% (inactive) and 4.34% (inactive) |
| Cc1cn([C@H]2O[C@@H](CO)[C@H](O)[C@@H]2F)c(=O)[nH]c1=O | 14.2% (inactive) |
| COc1ccc(Nc2ncnc3ccc(OC)cc23)cc1 | 3.66% (inactive) and 3.52% (inactive) |
| O=C(Nc1ccncc1)c1cc([N+](=O)[O-])ccc1Cl | -81.1% (active) and -86.9% (active) |
